Source: PubChem BioAssay
In the library only some 1.8% were active in any assay of this set; here they are far more common.
GLP1R ag: agonists of human GLP-1 receptor; 380,000 tested, 0.007% active; Potency, µM (series often up to 45.6 µM), usual class: activators; HEK293 GLP-1R CRE-luciferase, luminescence, 4-6 h; cells express a hypersensitive GLP-1R form
GLP1R inv ag: acts as inverse agonist at human GLP-1 receptor; HEK293 GLP-1R CRE-luciferase, luminescence, 24 h; GLP-1R form is constitutively active; Potency, µM (titrated, usually from 38.3 µM), hits mostly inhibitors; P43220; 410,000 tested, 1.6% active; also: nearly all actives have a fitted effect of over 55% in size
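Luminescence readout: a drop in cAMP-driven luciferase signal flags inverse agonism at a constitutively active GLP-1R stably expressed in HEK293. Compound exposure lasted 24 hr at 37 deg C, 5% CO2.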
TSHR antagonist: human thyrotropin receptor antagonism; P16473; TSHR-expressing cells, TSH-stimulated cAMP HTRF, 2 h; hits give low values; activity change, negative = inhibition, % at 11.5 µM; 330,000 tested, 0.2% active;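 active = activity change below a set negative limit, meaning inhibition stronger than a set level, cut at about -70% in these data; inconclusive = activity change between two set negative limits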
Target sequence (P16473 whole entry, looked up): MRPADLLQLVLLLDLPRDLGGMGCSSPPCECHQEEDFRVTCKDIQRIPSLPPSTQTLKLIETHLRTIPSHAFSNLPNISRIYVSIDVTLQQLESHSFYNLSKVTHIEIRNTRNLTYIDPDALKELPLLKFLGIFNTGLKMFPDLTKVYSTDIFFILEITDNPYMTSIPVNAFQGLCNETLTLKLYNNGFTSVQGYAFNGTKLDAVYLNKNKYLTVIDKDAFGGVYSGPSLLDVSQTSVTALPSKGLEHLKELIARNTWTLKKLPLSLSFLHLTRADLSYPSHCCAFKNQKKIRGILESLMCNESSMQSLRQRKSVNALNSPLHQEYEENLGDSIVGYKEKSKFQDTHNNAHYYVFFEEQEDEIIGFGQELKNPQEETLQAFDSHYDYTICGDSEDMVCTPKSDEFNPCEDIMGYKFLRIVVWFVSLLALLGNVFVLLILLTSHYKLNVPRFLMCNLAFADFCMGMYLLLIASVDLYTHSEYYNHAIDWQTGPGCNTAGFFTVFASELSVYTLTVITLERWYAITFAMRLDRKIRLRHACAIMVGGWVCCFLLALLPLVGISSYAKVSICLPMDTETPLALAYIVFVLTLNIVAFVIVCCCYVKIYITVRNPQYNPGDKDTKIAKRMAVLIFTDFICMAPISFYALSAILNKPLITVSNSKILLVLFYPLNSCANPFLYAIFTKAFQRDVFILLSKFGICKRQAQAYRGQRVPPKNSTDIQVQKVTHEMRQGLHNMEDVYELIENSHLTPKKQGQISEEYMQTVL
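TSHR-expressing cells were treated with compounds, then stimulated with TSH at EC80 (4nM final) for 2 hours at 37 deg C. Cellular cAMP was measured by HTRF competition between lysate cAMP and cAMP-d2 for a cryptate-labelled anti-cAMP antibody.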
GLP1R cytotox: cytotoxicity counter-screen for GLP-1 receptor inverse agonists. AID 624418. 410,000 tested, 0.13% active. Potency, µM (series often up to 38.3 µM), most hits filed as inhibitors. HEK293 cAMP-luciferase reporter cells, luminescence, 24 h;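 also: loss of luciferase light is scored as toxicity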
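MLSMR compounds, 24 hr on cells at 37 deg C/5% CO2; luminescence after luciferase reagent (12 min RT). Inhibition counted as the undesired cytotoxic outcome.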
PTHR1 ag: PTHR1 (human) receptor agonism; Q03431; HEK293 GP2 PTHR1 cells, GloSensor cAMP luminescence, 1 h; Potency, µM (top dose mostly 115 µM), hits mostly activators; 410,000 tested, 0.075% active; also: nearly all actives have a fitted effect of over 55% in size
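HEK-293-derived GP2 cells expressing PTHR1 and a GloSensor cAMP reporter, 3,000/well, plated overnight, given luciferin plus IBMX (each 0.5 mM as added) for 1 h at 37 °C, then compound for 1 h at 37 °C. Luminescence was read after 15 min at room temperature.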
Of the large screens only hits and unclear results are named; the others gave an inactive call; ! = a repeat was not active. Unless noted, calls follow the shape of the dose curve; as a rule, active = well fitted curve in the direction sought with a large enough effect; inconclusive = small, poorly fitted or top-dose-only effect, or another doubt; inactive = no such curve, though single readings can be large; an effect the other way counts as inactive or inconclusive.

COc1ccccc1N1CCN(C(=O)c2ccc3[nH]c4c(c3c2)CCCC4)CC1	GLP1R inv ag 10µM
CC(C)(C)C(=O)Cn1c(=O)n(-c2ccc(Cl)cc2)c(=O)c2c3c(sc21)CCCC3	none (no result: TSHR antagonist)
CC1CC(C)CN(c2ncnc3c2cnn3Cc2ccc(Cl)cc2)C1 (centres undefined)	GLP1R inv ag 2µM
CCCNC(=O)C1CCN(Cc2cc3ccccc3n2Cc2ccccc2)CC1	GLP1R inv ag inconclusive (no result: GLP1R ag, TSHR antagonist)
O=C1CCSC2(C(=O)N(Cc3ccccc3)c3ccccc32)N1c1ccccc1 (centres undefined)	GLP1R inv ag 11µM (no result: GLP1R ag, TSHR antagonist)
Cc1ccc(Cl)cc1N1CCN(C(=O)CCn2c(=O)c3cccn3c3cccnc32)CC1	none (no result: GLP1R ag, TSHR antagonist)
COc1ccc(NC(=O)NC23CC4CC(CC(C4)C2)C3)cc1OC	GLP1R inv ag inconclusive
COc1ccc(CN2C(=O)C(CC(=O)NCCCCc3ccccc3)CC(C(=O)N(C)C)=C2C)cc1 (centres undefined)	none (no result: TSHR antagonist)
COc1ccc(NC(=O)CC2C(=O)N(c3ccc(OC)cc3)C(=O)N2CCC2=CCCCC2)cc1 (centres undefined)	none (no result: GLP1R ag, TSHR antagonist)
Cc1c2cnn(CC(=O)Nc3ccc(F)cc3F)c(=O)c2c(C)n1Cc1cccc(Cl)c1	none (no result: GLP1R ag, TSHR antagonist)
Cc1ccc(Sc2c(O)c3ccccc3n(C)c2=O)cc1	none
CCCCNC(=S)N1CCN(C(c2ccccc2)c2ccccc2)CC1	GLP1R inv ag 8.9µM
Cc1ccc(/C=C/c2onc(C)c2S(=O)(=O)N2CCC(C(=O)Nc3ccccc3C(F)(F)F)CC2)cc1	none (no result: TSHR antagonist)
Cc1ccc(C(=O)N(CCc2ccccc2)Cc2ccccc2)cc1S(=O)(=O)N1CCOCC1	GLP1R inv ag 10µM (no result: TSHR antagonist)
CCOc1ccc(C2c3[nH]c4ccccc4c3CCN2C(=O)Cc2cccc(OCC)c2OCC)cc1 (centres undefined)	GLP1R inv ag 6.3µM (no result: GLP1R ag, TSHR antagonist)
Cc1cc(NC(=O)CSc2nc(-c3ccco3)cc(C(F)(F)F)n2)n(-c2ccccc2)n1	none
CN(Cc1ccccc1)S(=O)(=O)c1cc(Br)cc2c1N(C(=O)C1CC1)CC2	GLP1R inv ag inconclusive (no result: TSHR antagonist)
CCOC(=O)Cc1csc(NC(=O)Nc2ccc(Cl)cc2)n1	GLP1R inv ag 11.2µM
O=C(Nc1ccc2c(c1)N(S(=O)(=O)c1cccs1)CCC2)c1c(F)cccc1Cl	GLP1R inv ag 7.9µM
Cc1ccc(S(=O)(=O)N(CC(=O)N/N=C/c2ccco2)c2cc(Cl)cc(Cl)c2)cc1	GLP1R inv ag 6.3µM, GLP1R cytotox inconclusive
CC(NNC(=O)c1ccccc1)c1ccccc1 (centres undefined)	none (no result: GLP1R inv ag, TSHR antagonist, GLP1R cytotox, PTHR1 ag)
O=C(CCl)N1CCN(S(=O)(=O)c2ccc3ccccc3c2)CC1	GLP1R inv ag 10µM, GLP1R cytotox inconclusive
COC(=O)C(=Cc1ccccc1[N+](=O)[O-])C(=O)OC	GLP1R inv ag 10µM, GLP1R cytotox inconclusive
Cc1ccc(Sc2c(C=O)c3ccccc3n2C)cc1	GLP1R inv ag 5.6µM, GLP1R cytotox inconclusive
FC(F)(F)c1nc2ccccc2nc1N/N=C\c1ccccc1	GLP1R inv ag inconclusive, GLP1R cytotox 8.9µM
O=c1c2cc3c(nc2ncn1Cc1ccccc1F)CCCC3	GLP1R inv ag inconclusive (no result: GLP1R ag, TSHR antagonist)
O=[N+]([O-])c1ccc(NN=Cc2cc(Br)ccc2O)nc1	GLP1R inv ag 2.8µM, GLP1R cytotox inconclusive (no result: TSHR antagonist)
Cc1ccc(Cn2c(C(=O)O)c(CNCc3ccc(OC(C)C)cc3)c3ccc(C)cc32)cc1	GLP1R inv ag 12.6µM, GLP1R cytotox inconclusive (no result: TSHR antagonist)
N#C/C(=C\c1ccc(-c2cc(Cl)ccc2Cl)o1)C(=O)Nc1cccc2ncccc12	none (no result: GLP1R ag, GLP1R inv ag, GLP1R cytotox, PTHR1 ag)
CCOc1ccc(-c2nnc(SCC(=O)NCc3ccc(C)cc3)nc2-c2ccc(OCC)cc2)cc1	none (no result: GLP1R ag, TSHR antagonist)
Cc1ccc(CSc2cn(CC(=O)N3CCCCCC3)c3ccccc23)cc1	GLP1R inv ag 10µM (no result: GLP1R ag, TSHR antagonist)
CCCSc1ncc(Cl)c(C(=O)N(Cc2ccc(Cl)cc2)Cc2ccco2)n1	none (no result: GLP1R ag, TSHR antagonist)
Cc1ccccc1OCCN1CCC(Cc2ccccc2)CC1	GLP1R inv ag 8.9µM
O=C(CC(C(=O)c1ccccc1)c1ccccc1)c1ccccc1 (centres undefined)	GLP1R inv ag 10µM (no result: TSHR antagonist)
CN(C)CCCN(C(=O)c1sc2ccccc2c1Cl)c1nc2ccc(F)cc2s1	GLP1R inv ag 10µM
Cc1ccc(Nc2nc(C(=O)N3CCC(C(=O)NCc4ccccc4)CC3)cs2)cc1	GLP1R inv ag inconclusive
CNC(=O)C1(c2ccccc2)CCCCC1	none (no result: TSHR antagonist)
C[C@@H]1CN([C@H](C)CO)C(=O)Cc2cc(NS(=O)(=O)c3ccc(Cl)cc3)ccc2O[C@H]1CN(C)Cc1ccc(C(F)(F)F)cc1	GLP1R inv ag 10µM
Cc1nn2c(=O)cc(COc3ccc(/C=C(\C#N)C(=O)Nc4ccccc4)cc3Cl)nc2s1	GLP1R inv ag inconclusive, GLP1R cytotox inconclusive (no result: TSHR antagonist)
O=[N+]([O-])c1c(Nc2ccccc2O)ccc2nonc12	none
CCOc1ccccc1OCCN1CCC(Cc2ccccc2)CC1	GLP1R inv ag inconclusive, GLP1R cytotox inconclusive
CCc1cccc(NS(=O)(=O)c2ccc3c(c2)NC(=O)C(C)S3)c1 (centres undefined)	GLP1R inv ag 11µM
CCOC(=O)C1CCN(c2ncnc3c2nc2n3CCCCC2)CC1	none (no result: TSHR antagonist)
Cc1ccc2nc(N(CCCN(C)C)C(=O)c3ccc(S(=O)(=O)N4CCCCCC4)cc3)sc2c1	GLP1R inv ag inconclusive, GLP1R cytotox inconclusive
CCC(C)c1ccccc1NC(=O)COC(=O)c1ccc2[nH]c3c(c2c1)CCCC3 (centres undefined)	GLP1R inv ag 5.6µM
CCOC(=O)C(=CNc1cc(Cl)c(-c2ccco2)c(Cl)c1)C(=O)OCC	GLP1R inv ag 10µM
O=C(CCc1nnc2n(Cc3ccc(Cl)cc3)c(=O)c3ccccc3n12)N1CCN(c2ccccn2)CC1	TSHR antagonist -134
COc1cc(/C=C2\NC(=S)N(C)C2=O)ccc1OCc1ccccc1F	none
COc1cccc(/C=C2\SC(=S)N(CCCC(=O)N(CCO)c3ccccc3)C2=O)c1	GLP1R inv ag 4.5µM
CN1CCN(C2Cc3cc(Cl)ccc3Sc3cc(F)ccc32)CC1 (centres undefined)	GLP1R inv ag 5.01µM, GLP1R cytotox inconclusive (no result: TSHR antagonist)
O=C(NC1CCCCC1)c1n[nH]c2c1CCCCC2	GLP1R inv ag 2.51µM
CC(C)c1ccc(NC(=O)c2cc(S(=O)(=O)N3CCCCC3)cn2C)cc1	none (no result: TSHR antagonist)
Cc1cc(C)n2[nH]c(=O)c(N=Nc3ccccc3)c2n1	GLP1R cytotox inconclusive
Cc1cccc(C)c1-n1ncc(C(=O)Nc2ccc3c(c2)OCCO3)c1C1CCN(C(=O)OC(C)(C)C)CC1	none (no result: GLP1R ag, TSHR antagonist)
CSCC[C@H](NC(=O)[C@@H](Cc1ccc(O[S+](=O)([O-])O)cc1)NC(=O)[C@H](N)CC(=O)O)C(=O)NCC(=O)N[C@@H](Cc1c[nH]c2ccccc12)C(=O)N[C@H](CCSC)C(=O)N[C@H](CC(=O)O)C(=O)N[C@@H](Cc1ccccc1)C(N)=O	none (no result: GLP1R inv ag, TSHR antagonist, GLP1R cytotox, PTHR1 ag)
Cn1nc(C(C)(C)C)cc1C(=O)N1CCCCC1c1cc(C(=O)Nc2cccc(C#N)c2)no1 (centres undefined)	GLP1R inv ag 10µM (no result: TSHR antagonist)
